The OligoGym collection

Each sequence was assayed against NDUFAB1 (assay: pooled miR-30 sensor sort-seq; sequence = guide strand). Details: shRNA.
Note: reference of the scale not given here.

In order of falling sensor-assay potency score (higher = more potent):
1. AAGTCCATCAGAATCACTCTGT  0.545
2. TACAATTTAAATACAAGTCCAT  0.341
3. TTACTGAAAGCTTCTCTGGGTC  0.337
4. TGTAATCTACAATTTCTTGTGG  0.132
5. TACGTAAAGAACACGGTCCTGG  0.0334
6. TAATCTACAATTTCTTGTGGAC  -0.35
7. TACAATTTCTTGTGGACACATT  -0.835
8. TTCTTGTGGACACATTAACTTT  -1.46

The sequences below were run against NDUFC1 in the same assay as above. Details: shRNA.

In order of rising sensor-assay potency score (higher = more potent):
1. TAGAACTTTGATCGCACTGAAG  -1.43
2. TTTGATGAGATAGATCCACAAG  -1.07
3. TATATATTCACATATAACTTTT  -0.874
4. TTTACAACTCAACAGATGGTGA  -0.815
5. TTGTTTGATGAGATAGATCCAC  -0.545
6. TTCATTGTGTTGTTTGATGAGA  -0.384
7. TTGTACTCTAAAATATCTTCAT  -0.343
8. TTTGATCGCACTGAAGGGCCGC  -0.255
9. TTGATCGCACTGAAGGGCCGCT  -0.209
10. TTTTGTACTCTAAAATATCTTC  -0.163
11. TAGATCCACAAGAAGACAGTGG  0.0941
12. TAAAATATCTTCATTGTGTTGT  1.09

These sequences were tested against NEBL in the same assay as above. Details: shRNA.

In order of falling sensor-assay potency score (higher = more potent):
1. TAGATTTGGTGAATGCTGCATT  0.277
2. TTTGTACTTGACCTGACTCTGC  -0.0804
3. TTATTTGGTCCTGACATTCTGT  -0.142
4. TTCAATAATAGGAACGCGCAGT  -0.234
5. TTGTCTTAAAAGTATCTTCTAT  -0.254
6. TTCATGTTGAGTGCCATCTTGC  -0.598
7. TTGAATCTACATGACATGCAAC  -0.738
8. ATCTCTTTTGTACTTGACCTGA  -0.797
9. TACATGGCTCGGTAGGTCCTTA  -0.857
10. TTCAGGTGTATCTGCCACCGTG  -0.9
11. TAGCTGTGAAGTCAGACCCTAA  -1.2
12. TTTATGCCAATACTTATCCAGG  -1.28

What follows are sequences tested against NEFH in the same assay as above. Details: shRNA.

In order of rising sensor-assay potency score (higher = more potent):
1. TATCTCTATATCCAGAGCCATC  -1.97
2. TAAGCTATCATAATTGTCCATC  -0.916
3. TCTCTTGCTAACATATTGCTAA  -0.697
4. TTTTCTTATCTTCAGCCTCTTC  -0.582
5. TACCTCTGTCTTTTCTTTGGGT  0.0672
6. TTCGACAGCAGGTTCCTTCTTC  0.393
7. TTCAACTTTGGATTCTTTGGGC  0.436
8. TATTGCTAACAGAAATTCCTGT  0.67
